Data taken from PubChem BioAssay (Tox21).
Several values for one entry are separate records, joined by “and”; a condition that tells them apart may be missing. Equal entries are not always repeated. Inconclusive results are not listed. The source holds several records for some structures; these can differ, active in one and inactive in another. Activity calls are given as the source filed them. The call rests on the fitted dose curve; in most records, active means well fitted curve in the direction sought with a large enough effect in the repeat runs; inconclusive means weak or mixed curves; inactive means no such curve, though single readings can be large; an effect the other way counts as inactive or inconclusive.

Legend:
[1] = A CellTox Green Cytotoxicity Assay to monitor cytotoxicity in HEK293 cells - 40 hour (AID 1224871); further: nearly all actives have a fitted effect of over 45% in size; further: potency means the concentration at half of the fitted maximal effect
How it was run: (§1)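 Cytotoxicity was tracked continuously in HEK293 cells by a DNA-binding dye excluded from viable cells. Compounds were transferred in DMSO 5 h after seeding; fluorescence was recorded at intervals up to 40 h.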

[2] = qHTS RealTime-Glo MT Cell Viability Assay in HEK293 cells - 16 hour (AID 1224872); further: nearly all actives have a fitted effect of over 50% in size; further: potency means the concentration at half of the fitted maximal effect
How it was run: (§2)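 Viability tracked continuously by luminescence as live cells reduce a prosubstrate for NanoLuc; HEK293 cells preincubated 5 h, compound-treated at 37 C, and read at 0, 8, 16, 24, 32 and 40 h.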

[3] = qHTS RealTime-Glo MT Cell Viability Assay in HepG2 cells - 8 hour (AID 1224873); further: nearly all actives have a fitted effect of over 55% in size
How it was run: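 Real-time viability: cells seeded at 600 per well together with NanoLuc and cell-permeant prosubstrate, compounds added after 5 h incubation. Luminescence tracked at 0, 8, 16, 24, 32 and 40 h of exposure.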

[4] = qHTS RealTime-Glo MT Cell Viability Assay in HEK293 cells - 40 hour (AID 1224874); settings: RealTime-Glo luminescence; max response: stronger effect = lower value; further: nearly all actives have a fitted effect of over 50% in size; further: potency means the concentration at half of the fitted maximal effect
How it was run: (§3)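 Nonlytic bioluminescent viability monitoring. HEK293 at 600 cells/well with reagent; 5 h settle; compound transfer by pintool; plates held at 37 C and read at set time points.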

[5] = A CellTox Green Cytotoxicity Assay to monitor cytotoxicity in HEK293 cells - 24 hour (AID 1224875); further: series mostly up to about 77 µM; nearly all actives have a fitted effect of over 45% in size
How it was run: as §1

[6] = A CellTox Green Cytotoxicity Assay to monitor cytotoxicity in HepG2 cells - 16 hour (AID 1224876); further: nearly all actives have a fitted effect of over 45% in size
How it was run: (§4)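 Real-time, homogeneous cytotoxicity readout: dead-cell DNA staining by CellTox Green in HepG2 monolayers, fluorescence measured at timed intervals up to 40 h of continuous compound exposure.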

[7] = A CellTox Green Cytotoxicity Assay to monitor cytotoxicity in HepG2 cells - 40 hour (AID 1224879); further: nearly all actives have a fitted effect of over 40% in size
How it was run: as §4

[8] = qHTS RealTime-Glo MT Cell Viability Assay in HEK293 cells - 0 hour (AID 1224880); further: top concentration of the series differs between compounds; nearly all actives have a fitted effect of over 45% in size
How it was run: as §3

[9] = A CellTox Green Cytotoxicity Assay to monitor cytotoxicity in HEK293 cells - 32 hour (AID 1224881); further: nearly all actives have a fitted effect of over 40% in size
How it was run: as §1

[10] = A CellTox Green Cytotoxicity Assay to monitor cytotoxicity in HepG2 cells - 0 hour (AID 1224882); further: nearly all actives have a fitted effect of over 35% in size
How it was run: as §4

[11] = A CellTox Green Cytotoxicity Assay to monitor cytotoxicity in HepG2 cells - 32 hour (AID 1224883); further: nearly all actives have a fitted effect of over 50% in size; further: potency means the concentration at half of the fitted maximal effect
How it was run: as §4

[12] = A CellTox Green Cytotoxicity Assay to monitor cytotoxicity in HEK293 cells - 8 hour (AID 1224884); further: nearly all actives have a fitted effect of over 35% in size
How it was run: as §1

[13] = qHTS RealTime-Glo MT Cell Viability Assay in HepG2 cells - 16 hour (AID 1224885); further: nearly all actives have a fitted effect of over 50% in size
How it was run: (§5)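 Viability was tracked continuously by NanoLuc luminescence from prosubstrate reduced by living HepG2 cells, at successive time points over 40 h of compound exposure. Cells with reagent were preincubated 5 h at 37 °C before compound addition.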

[14] = qHTS RealTime-Glo MT Cell Viability Assay in HEK293 cells - 24 hour (AID 1224886); further: nearly all actives have a fitted effect of over 50% in size; further: potency means the concentration at half of the fitted maximal effect
How it was run: as §2

[15] = qHTS RealTime-Glo MT Cell Viability Assay in HEK293 cells - 8 hour (AID 1224887); further: nearly all actives have a fitted effect of over 50% in size; further: potency means the concentration at half of the fitted maximal effect
How it was run: as §3

[16] = A CellTox Green Cytotoxicity Assay to monitor cytotoxicity in HEK293 cells - 16 hour (AID 1224888); further: nearly all actives have a fitted effect of over 35% in size
How it was run: as §1

[17] = qHTS RealTime-Glo MT Cell Viability Assay in HepG2 cells - 0 hour (AID 1224889); further: nearly all actives have a fitted effect of over 50% in size
How it was run: as §5

[18] = A CellTox Green Cytotoxicity Assay to monitor cytotoxicity in HepG2 cells - 8 hour (AID 1224890); further: nearly all actives have a fitted effect of over 45% in size
How it was run: as §4

[19] = qHTS RealTime-Glo MT Cell Viability Assay in HepG2 cells - 32 hour (AID 1224877); further: nearly all actives have a fitted effect of over 55% in size
How it was run: as §5

[20] = A CellTox Green Cytotoxicity Assay to monitor cytotoxicity in HepG2 cells - 24 hour (AID 1224878); further: nearly all actives have a fitted effect of over 45% in size
How it was run: as §4
On the % scale 0 is the no-effect control and ±100 the full control effect.

CCCCCCCCCCCCCC(=O)OC(C)C
inactive and 4.36 µM (active): Potency [2]
inactive: Potency [1] | outcome [3] | max response [4] 1.2% and -0.28% | Potency [5] | Potency [6] | Potency [7] | Potency [8] | Potency [9] | Potency [10] | Potency [11] | Potency [12] | Potency [13] | Potency [16] | Potency [17] | Potency [18]
inactive and 9.77 µM (active): Potency [15]
active: Potency [4] 2750 nM
inactive and 3.47 µM (active): Potency [14]

CCCCNC(=O)NS(=O)(=O)c1ccc(N)cc1
inactive: Potency [1] | Potency [2] | outcome [3] | max response [4] 3.02% and 10% | Potency [5] | Potency [6] | outcome [19] | Potency [7] | Potency [8] | Potency [9] | Potency [10] | Potency [11] | Potency [12] | Potency [13] | Potency [14] | Potency [15] | Potency [16] | Potency [17] | Potency [18]

CCN(CC)CCOC(=O)c1ccc(N)cc1
inactive: Potency [1] | Potency [2] | outcome [3] | max response [4] -6.53% and -0.799% | Potency [5] | Potency [6] | outcome [19] | Potency [20] | Potency [7] | Potency [8] | Potency [9] | Potency [10] | Potency [11] | Potency [12] | Potency [13] | Potency [14] | Potency [15] | Potency [16] | Potency [17] | Potency [18]

COc1cc2c(c(OC)c1OC)-c1ccc(OC)c(=O)cc1[C@@H](NC(C)=O)CC2
inactive: Potency [2] | outcome [3] | Potency [5] | Potency [6] | outcome [19] | Potency [20] | Potency [8] | Potency [9] | Potency [10] | Potency [12] | Potency [13] | Potency [14] | Potency [15] | Potency [17] | Potency [18]
34.3 µM (active) and inactive: Potency [1]
active: Potency [4] 21.6 nM
60.9 µM (active) and inactive: Potency [11]

CC1(C)O[C@@H]2[C@@H](CO[C@@]3(COS(N)(=O)=O)OC(C)(C)O[C@@H]23)O1
inactive: Potency [1] | Potency [2] | outcome [3] | max response [4] -1.97% | Potency [5] | Potency [6] | outcome [19] | Potency [20] | Potency [7] | Potency [8] | Potency [9] | Potency [10] | Potency [11] | Potency [12] | Potency [13] | Potency [14] | Potency [15] | Potency [17] | Potency [18]

COc1cc(C=O)ccc1O
inactive: Potency [1] | Potency [2] | outcome [3] | max response [4] 0.342% and 3.21% and 2.85% | Potency [5] | Potency [6] | outcome [19] | Potency [20] | Potency [8] | Potency [9] | Potency [10] | Potency [11] | Potency [12] | Potency [13] | Potency [14] | Potency [15] | Potency [17] | Potency [18]

Oc1cccc(O)c1
inactive: Potency [1] | Potency [2] | outcome [3] | max response [4] -0.181% and -6.38% and 1.58% | Potency [5] | Potency [6] | outcome [19] | Potency [20] | Potency [8] | Potency [9] | Potency [10] | Potency [11] | Potency [12] | Potency [13] | Potency [14] | Potency [15] | Potency [16] | Potency [17] | Potency [18]

COc1ccc(O)cc1
inactive: Potency [1] | Potency [2] | outcome [3] | max response [4] -25.5% and -26.5% and -24.7% | Potency [5] | Potency [6] | Potency [20] | Potency [7] | Potency [8] | Potency [9] | Potency [10] | Potency [11] | Potency [12] | Potency [13] | Potency [14] | Potency [15] | Potency [16] | Potency [17] | Potency [18]

NC(=O)NO
inactive: Potency [1] | Potency [2] | outcome [3] | max response [4] 19.8% and 1.62% | Potency [5] | Potency [6] | outcome [19] | Potency [8] | Potency [9] | Potency [10] | Potency [11] | Potency [12] | Potency [13] | Potency [14] | Potency [15] | Potency [16] | Potency [17] | Potency [18]

O=C(O)Cc1cccc2ccccc12
inactive: Potency [1] | Potency [2] | outcome [3] | max response [4] 0.279% and 2.27% and -0.352% | Potency [5] | Potency [6] | outcome [19] | Potency [7] | Potency [8] | Potency [9] | Potency [10] | Potency [11] | Potency [12] | Potency [13] | Potency [14] | Potency [15] | Potency [16] | Potency [17] | Potency [18]

O=C(O)CN(CC(=O)O)CC(=O)O
inactive: Potency [1] | Potency [2] | outcome [3] | max response [4] 3.36% and 17.8% | Potency [5] | Potency [6] | outcome [19] | Potency [7] | Potency [8] | Potency [9] | Potency [10] | Potency [11] | Potency [12] | Potency [13] | Potency [14] | Potency [15] | Potency [17] | Potency [18]

COc1ccccc1O
inactive: Potency [1] | Potency [2] | outcome [3] | max response [4] 18.7% and 1.57% and 2.8% | Potency [5] | Potency [6] | outcome [19] | Potency [8] | Potency [9] | Potency [10] | Potency [11] | Potency [12] | Potency [13] | Potency [14] | Potency [15] | Potency [16] | Potency [17] | Potency [18]
